# The panel holds about 79,000 compounds, 15% with a hit somewhere; the sample as a whole holds those more often. Values without a mark were called inactive. Calls of active or inactive are those of the source. Rule as the data show it: active = growth inhibition above about 70%; inactive = the rest.
# Columns and labels:
# [1] = NCI Yeast Anticancer Drug Screen. Data for the rad52 strain (AID 147);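 also: 0% = growth of vehicle-treated control cultures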; conditions: S. cerevisiae rad52 mutant growth inhibition, active compounds read high
# Outline: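 Yeast strain carrying a DNA damage repair alteration was exposed to test compounds. Growth inhibition was measured relative to vehicle-treated controls.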
# [2] = NCI Yeast Anticancer Drug Screen. Data for the wt1 strain (AID 149);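 also: 0% = growth of vehicle-treated wt1 cultures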; conditions: S. cerevisiae wt1 strain (SPY 50644) growth inhibition, active compounds read high
# Outline: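 wt1 strain grown with compound or vehicle; inhibition taken from the growth difference.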
# [3] = NCI Yeast Anticancer Drug Screen. Data for the rad50EPP+ strain (AID 151);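 also: 0% = growth of vehicle-treated control cultures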; conditions: S. cerevisiae rad50 mutant strain, active compounds read high
# Outline: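 Yeast strain carrying rad50 alteration (rad50EPP+) exposed to compounds; growth inhibition measured relative to vehicle-treated controls.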
# [4] = NCI Yeast Anticancer Drug Screen. Data for the mgt1 strain (AID 153); conditions: S. cerevisiae mgt1 mutant growth inhibition, active compounds read high
# Outline: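 Yeast mgt1 strain (DNA repair/cell-cycle alteration panel) exposed to compounds; growth inhibition measured relative to vehicle-treated controls.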
# [5] = NCI Yeast Anticancer Drug Screen. Data for the rad50 strain (AID 155);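 also: 0% = growth of vehicle-only cultures of the same strain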; conditions: S. cerevisiae rad50 strain growth inhibition, active compounds read high
# Outline: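 DNA repair mutant yeast, compound exposure, growth read-out; inhibition is taken relative to vehicle.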
# [6] = NCI Yeast Anticancer Drug Screen. Data for the mec2-1 strain (AID 157); conditions: S. cerevisiae mec2-1 strain, active compounds read high
# Outline: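 mec2-1 yeast strain, carrying an alteration in DNA damage repair or cell cycle control, was exposed to compounds; growth inhibition was measured relative to vehicle-treated controls.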
# [7] = NCI Yeast Anticancer Drug Screen. Data for the rad14 strain (AID 159);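 also: 0% = growth of vehicle-treated control cultures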; conditions: S. cerevisiae rad14 strain growth inhibition, active compounds read high
# Outline: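 DNA repair-defective yeast, compound-exposed; % growth inhibition derived by comparison with vehicle-treated controls.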
# [8] = NCI Yeast Anticancer Drug Screen. Data for the sgs1 mgt1 strain (AID 161);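 also: 0% = growth of cultures given vehicle only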; conditions: S. cerevisiae sgs1 mgt1 strain, active compounds read high
# Outline: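 Percent growth inhibition was derived by comparing compound-exposed mutant yeast with vehicle-exposed cultures. The strain carries alterations in DNA damage repair.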
# [9] = NCI Yeast Anticancer Drug Screen. Data for the CLN2oe strain (AID 163);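 also: 0% = growth of vehicle-only control cultures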; conditions: S. cerevisiae CLN2oe strain, active compounds read high
# Outline: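 Yeast cells carrying a defined cell-cycle control alteration were exposed to test compounds. Growth inhibition was scored against vehicle-treated control cultures.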
# [10] = NCI Yeast Anticancer Drug Screen. Data for the cln2 rad14 strain (AID 165);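 also: 0% = growth equal to vehicle treated cultures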; conditions: S. cerevisiae cln2 rad14 strain, active compounds read high
# Outline: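 Yeast carrying cln2 and rad14 alterations (cell cycle control and DNA damage repair) were exposed to compounds. Growth inhibition was measured against vehicle-treated controls.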
# [11] = NCI Yeast Anticancer Drug Screen. Data for the bub3 strain (AID 167); conditions: S. cerevisiae bub3 mutant strain, active compounds read high
# Outline: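 In this screen, a yeast mutant lacking normal mitotic checkpoint function is challenged with compound. Relative growth versus vehicle gives the inhibition value.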
# [12] = NCI Yeast Anticancer Drug Screen. Data for the wt2 strain (AID 169);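 also: 0% = growth of vehicle-treated yeast cultures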; conditions: S. cerevisiae wt2 strain growth inhibition, active compounds read high
# Outline: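 Yeast cells were exposed to test compounds, and growth inhibition was measured relative to vehicle-treated controls.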
# [13] = NCI Yeast Anticancer Drug Screen. Data for the mlh1 strain (AID 171);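 also: 0% = growth of vehicle-treated control cultures of the same strain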; conditions: S. cerevisiae mlh1 strain growth inhibition, active compounds read high
# Outline: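 Yeast carrying a defined genetic alteration in DNA damage repair or cell cycle control were exposed to test compounds. Growth inhibition was measured relative to vehicle-treated controls.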
# [14] = NCI Yeast Anticancer Drug Screen. Data for the sgs1 strain (AID 173);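 also: 0% = growth of vehicle-only control cultures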; conditions: S. cerevisiae sgs1 mutant, active compounds read high
# Outline: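 Yeast mutant strains carrying defined defects in DNA damage repair or cell cycle control were exposed to test compounds. Growth inhibition was scored against vehicle-treated controls.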
# [15] = NCI Yeast Anticancer Drug Screen. Data for the mlh1 rad18 strain (AID 175); conditions: S. cerevisiae mlh1 rad18 strain growth inhibition, active compounds read high
# Outline: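 Growth inhibition of the yeast strain was measured after compound exposure and expressed relative to vehicle-treated controls. The strain carries defined defects in DNA damage repair.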
# [16] = NCI Yeast Anticancer Drug Screen. Data for the rad18 strain (AID 177); conditions: S. cerevisiae rad18 mutant growth inhibition, active compounds read high
# Outline: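 Yeast carrying a defined DNA damage repair alteration were exposed to compounds. Growth inhibition was expressed relative to vehicle-treated controls.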
# [17] = at 5.0 µM (retest, dose inferred, filed as 0.5)
# [18] = at 50.0 µM (retest, dose inferred, filed as 5.0)
smiles,measurement,setting,value
CC1CCC(C2=CSC3CCCCC3N2)CC1 (stereo not drawn),growth inhibition,[1]; at 1.2 µM,21%
same,growth inhibition,[1]; at 3.7 µM,21%
same,growth inhibition,[1]; at 11.0 µM,21%
same,growth inhibition,[1]; at 33.0 µM,37%
same,growth inhibition,[1]; at 100.0 µM,78% (active)
same,growth inhibition,[2]; at 1.2 µM,14%
same,growth inhibition,[2]; at 3.7 µM,-2%
same,growth inhibition,[2]; at 11.0 µM,3%
same,growth inhibition,[2]; at 33.0 µM,31%
same,growth inhibition,[2]; at 100.0 µM,65%
same,growth inhibition,[3]; at 1.2 µM,1%
same,growth inhibition,[3]; at 3.7 µM,-14%
same,growth inhibition,[3]; at 11.0 µM,-8%
same,growth inhibition,[3]; at 33.0 µM,14%
same,growth inhibition,[3]; at 100.0 µM,71% (active)
same,growth inhibition,[4]; at 1.2 µM,-1%
same,growth inhibition,[4]; at 3.7 µM,4%
same,growth inhibition,[4]; at 11.0 µM,9%
same,growth inhibition,[4]; at 33.0 µM,32%
same,growth inhibition,[4]; at 100.0 µM,91% (active)
same,growth inhibition,[5]; at 1.2 µM,16%
same,growth inhibition,[5]; at 3.7 µM,23%
same,growth inhibition,[5]; [17],17%
same,growth inhibition,[5]; at 11.0 µM,20%
same,growth inhibition,[5]; at 33.0 µM,37%
same,growth inhibition,[5]; [18],13%
same,growth inhibition,[5]; at 50.0 µM,43%
same,growth inhibition,[5]; at 100.0 µM,74% (active)
same,growth inhibition,[6]; at 1.2 µM,-36%
same,growth inhibition,[6]; at 3.7 µM,5%
same,growth inhibition,[6]; [17],-6%
same,growth inhibition,[6]; at 11.0 µM,3%
same,growth inhibition,[6]; at 33.0 µM,14%
same,growth inhibition,[6]; [18],71% (active)
same,growth inhibition,[6]; at 50.0 µM,56.5%
same,growth inhibition,[6]; at 100.0 µM,80% (active)
same,growth inhibition,[7]; at 1.2 µM,-20%
same,growth inhibition,[7]; at 3.7 µM,-16%
same,growth inhibition,[7]; at 11.0 µM,-11%
same,growth inhibition,[7]; at 33.0 µM,-6%
same,growth inhibition,[7]; at 100.0 µM,76% (active)
same,growth inhibition,[8]; [17],-4%
same,growth inhibition,[8]; [18],28%
same,growth inhibition,[8]; at 50.0 µM,51.1%
same,growth inhibition,[9]; at 1.2 µM,-3%
same,growth inhibition,[9]; at 3.7 µM,13%
same,growth inhibition,[9]; at 11.0 µM,0%
same,growth inhibition,[9]; at 33.0 µM,22%
same,growth inhibition,[9]; at 100.0 µM,45%
same,growth inhibition,[10]; [17],32%
same,growth inhibition,[10]; [18],42%
same,growth inhibition,[10]; at 50.0 µM,11.6%
same,growth inhibition,[11]; at 1.2 µM,5%
same,growth inhibition,[11]; at 3.7 µM,-4%
same,growth inhibition,[11]; [17],42%
same,growth inhibition,[11]; at 11.0 µM,5%
same,growth inhibition,[11]; at 33.0 µM,29%
same,growth inhibition,[11]; [18],84% (active)
same,growth inhibition,[11]; at 50.0 µM,66%
same,growth inhibition,[11]; at 100.0 µM,73% (active)
same,growth inhibition,[12]; at 1.2 µM,-8%
same,growth inhibition,[12]; at 3.7 µM,-3%
same,growth inhibition,[12]; at 11.0 µM,-4%
same,growth inhibition,[12]; at 33.0 µM,19%
same,growth inhibition,[12]; at 100.0 µM,74% (active)
same,growth inhibition,[13]; at 1.2 µM,6%
same,growth inhibition,[13]; at 3.7 µM,4%
same,growth inhibition,[13]; at 11.0 µM,11%
same,growth inhibition,[13]; at 33.0 µM,28%
same,growth inhibition,[13]; at 100.0 µM,74% (active)
same,growth inhibition,[14]; at 1.2 µM,15%
same,growth inhibition,[14]; at 3.7 µM,5%
same,growth inhibition,[14]; at 11.0 µM,14%
same,growth inhibition,[14]; at 33.0 µM,35%
same,growth inhibition,[14]; at 100.0 µM,67%
same,growth inhibition,[15]; [17],7%
same,growth inhibition,[15]; [18],85% (active)
same,growth inhibition,[15]; at 50.0 µM,38.8%
same,growth inhibition,[16]; at 1.2 µM,-5%
same,growth inhibition,[16]; at 3.7 µM,-6%
same,growth inhibition,[16]; at 11.0 µM,-6%
same,growth inhibition,[16]; at 33.0 µM,3%
same,growth inhibition,[16]; at 100.0 µM,45%

# From PubChem BioAssay (NCI)
